HCMV antiviral: inhibitors of human cytomegalovirus; HFF cells, HCMV-luciferase reporter, 72 h; stronger effect = lower value; activity change, negative = inhibition, % at 57.5 µM; 410,000 compounds, 4.5% hits; AID 1259415; in the data active = activity change below about -60%; inconclusive = no clear call, values can overlap the other calls; inactive = above about -39%
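Compounds were evaluated in HFFs infected with an HCMV luciferase reporter virus (MOI 1 PFU/cell). Luciferase in lysates collected 72 h post infection served as the replication measure.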
Marburg entry inh: blocks Marburg virus binding to or entry into cells; Marburg virus pseudotyped entry inhibition, cell reporter; Potency, µM (highest dose often 37.8 µM), for inactives: top-dose activity change, negative = inhibition, hits mostly inhibitors; 300,000 compounds, 1.8% hits; AID 540276; calls by dose curve; tested in HEK293 cells; also: potency is read from the fitted curve at half-maximal effect
LASV entry inh: blocks Lassa virus binding to or entry into cells; Lassa virus pseudotype entry inhibition, cell reporter; Potency, µM (top dose mostly 37.9 µM), without a hit: at the top dose activity change, negative = inhibition, actives largely listed as inhibitors; 300,000 compounds, 1.2% hits; AID 540256; calls by dose curve; tested in HEK293 cells; also: potency is read from the fitted curve at half-maximal effect; nearly all actives have a fitted effect of over 50% in size
HCV inh: inhibitors of hepatitis C virus infection. Huh7.5.1 HCVcc-Cre infection, luciferase reporter, 44 h. Potency, µM (doses to about 41.8 µM), for the others: top-dose activity change, negative = inhibition, usual class: inhibitors. 340,000 compounds, 3.4% hits; active = well fitted inhibition curve with a large enough effect; inconclusive = small, poorly fitted or top-dose-only effect, or another doubt; inactive = no such curve, though single readings can be large or run the other way; also: potency is read from the fitted curve at half-maximal effect
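Infectious HCV cell culture screen: compound-treated cells (1,000/well, pre-plated 4 h) are infected with HCVcc-Cre at roughly 0.5 moi and grown 44 h. Infection is quantified by luciferase signal after 15 min substrate incubation at room temperature.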
Vaccinia mCherry: inhibitors of vaccinia virus infection (mCherry reporter signal) | Potency, µM (highest dose often 36.5 µM), inactives show at the top dose activity change, negative = inhibition, hits mostly inhibitors | Vaccinia virus mCherry reporter infection, fluorescence | 310,000 compounds, 0.63% hits; calls by dose curve; tested in A549 cells; also: potency is read from the fitted curve at half-maximal effect; nearly all actives have a fitted effect of over 35% in size
VACV Venus inh: inhibitors of vaccinia virus (Venus reporter); Vaccinia virus Venus reporter expression, fluorescence; Potency, µM (highest dose often 36.5 µM), for inactives: at the top dose activity change, negative = inhibition, usual class: inhibitors; 330,000 compounds, 0.46% hits; calls by dose curve; tested in A549 cells; also: potency is read from the fitted curve at half-maximal effect; nearly all actives have a fitted effect of over 30% in size
* = called active by the depositor; i = inactive; ? = inconclusive; · = no result given; [ ] = remark or other dose. Hits are enriched below; roughly 7.8% of the tested compounds scored in any of these assays. % is scaled to controls: 0 for no effect and ±100 for the full control effect.

SMILES	HCMV antiviral	Marburg entry inh	LASV entry inh	HCV inh	Vaccinia mCherry	VACV Venus inh
O=C1NC(=S)N/C1=C/c1ccc(-c2c(Br)cc([N+](=O)[O-])cc2Br)o1	·	-6.5%	·	8.91µM*	·	·
O=C(NCCc1ccccc1)c1ccc(NC(=O)c2cccnc2)cc1	10.9	·	·	-3.1%	·	·
Cc1cc2ccccc2n1CCNC(=O)Cc1ccccc1	-10.4	·	·	-23.3%	i	-1.4%
Cc1ccccc1C(=O)N1CCC(C(=O)N2CCN(Cc3ccc4c(c3)OCO4)CC2)CC1	-101.7*	-16.1%	11.1%	-9.8%	-6.4%	-4.7%
Cc1cc(C)n(Cc2cccc(C(=O)NCC3Cc4cccc(-c5ncccn5)c4O3)c2)n1 (stereo not given)	·	·	·	·	-5.6%	-3.7%
COc1ccccc1CCNC(=O)c1cc(C2CC2)nc2c1cnn2C(C)C	-31.2	?	?	8.91µM*	-9.0%	-15.8%
Cc1ccc(Sc2ncnc3onc(C)c23)cc1	64.3	?	-3.6%	-16.4%	-11.6%	-13.7%
Cc1ccc(C(=O)/C=C/c2cn(CC(O)CN3CCOCC3)c3ccccc23)cc1 (stereo not given)	-18.6	?	-0.9%	?	-14.9%	-27.8%
CCOc1ccc(OC(=O)c2cn(-c3cccc(OC)c3)c(=O)c3ccccc23)cc1	-14.0	·	?	·	-14.4%	-11.7%
C#CCOCCOCCOCCNc1nc(N2CCN(C(=O)CCCCCCCCCCNC(=O)[C@H](CCCCN)n3cc(CCCC(=O)O)nn3)CC2)nc(N2CCN(C(=O)CCCCCCCCCCNC(=O)[C@@H]([C@H](C)O)n3cc(C)nn3)CC2)n1	·	·	·	-3.2%	-11.5%	-8.2%
CCCCCCCCNCCS(=O)(=O)NCCCCCCCC	-101.8*	·	·	3.16µM*	i	-15.5%
Cc1ccnc2c1ccc1cccnc12	-98.0*	?	?	2.24µM*	4.47µM*	?
O=C(Nc1ccccc1C(=O)OCc1cc(=O)n2ccsc2n1)c1cccc(F)c1	-36.2	·	-2.0%[46.1 µM]	·	i	-20.9%
CN(CCOc1ccccc1)CC(=O)Nc1ccc([N+](=O)[O-])cc1Cl	-24.9	0.9%[46.1 µM]	?	?	14.2%	-1.0%
COc1ccc(C(=O)/C=C/c2cn(CN3CCN(C)CC3)c3ccccc23)cc1	·	?	-28.3%	8.91µM*	·	·
CC(=O)OCC1(C)CN(c2ccccc2)N(C(C)=O)C1=O (stereo not given)	?	·	·	-8.8%	·	·
C=C(c1ccccc1)[C@@H](C#N)C1CCCC1	-15.1	·	·	·	·	·
Cc1ccc2nc(C3CCN(C(=O)NCc4ccccc4)CC3)[nH]c2c1	-88.2*	10.7%	-16.9%[14.3 µM]	·	-23.7%	-13.3%
O=C(Nc1ccc2nc3n(c(=O)c2c1)CCCC3)c1cncc(Br)c1	-63.3*	·	·	?	i	-13.5%
Cc1ccc(S(=O)(=O)Nc2ccc3c(c2)C(=O)N([C@H](C)CO)C[C@H](C)[C@@H](CN(C)Cc2ccc(-c4ccccc4)cc2)O3)cc1	·	·	·	?	?	10µM*
COc1ccc2[nH]c(=O)c(CN(Cc3cccs3)S(=O)(=O)c3c(C)ccc4nsnc34)cc2c1	-102.5*	?	13µM*	11.2µM*	·	·
Cc1cc(C)nc(N2CCN(c3nnnn3-c3ccccc3)CC2)n1	-11.9	-2.0%[46.1 µM]	1.7%	-3.7%	-2.1%	-5.1%
CC1(C)CC(N=c2cc(-c3ccccc3)oc3ccc(Cl)cc23)CC(C)(C)N1	-98.9*	?	?	-26.8%	?	?
CN(C)c1ccc(/C=C2\CCc3cc(N)ccc32)cc1	·	·	·	·	-17.3%	-5.0%
CCOC(=O)c1cc(-c2ccccc2)n(CC(=O)N(C)c2ccc(OC)cc2)c1C	132.4	·	?	·	-8.2%	-4.3%
SMILES	HCMV antiviral	Marburg entry inh	LASV entry inh	HCV inh	Vaccinia mCherry	VACV Venus inh
O=C(COC(=O)C1=Cc2ccccc2OC1)NCc1ccccc1	-12.3	25.8%	-19.4%	7.1%	-15.9%	-12.6%
O=c1c(-c2cc(-c3ccccc3)nc3c2COc2ccccc2-3)coc2ccc(Cl)cc12	15.0	22.8%[46.1 µM]	6.9%[46.1 µM]	·	-4.3%	-2.3%
COc1ccc(/C=N/n2cnnc2SCc2ccccc2)cc1	6.6	-17.2%[46.1 µM]	?	-6.6%	·	-13.6%
CC(=O)c1cc2ccc(O)cc2oc1=O	-33.4	·	·	16.3%	·	·
COc1ccc(-c2nc3ccccn3c2NC2CCCCC2)cc1SC1CCCCC1	-98.7*	·	·	?	?	?
C[C@H]1CN=C(N(C)C)N1CCc1ccccc1	-66.6*	·	·	6.6%	i	-2.0%
COc1ccc(-c2[nH]ncc2-c2ccc(Cl)cc2)c(O)c1	-64.9*	5.4%	-28.3%	19.9%	·	?
O=C(Nc1cc2c(cc1C(=O)c1cccc(Br)c1)OCCO2)c1ccccc1F	-23.9	17.3%[46.1 µM]	-7.1%[46.1 µM]	·	-25.3%	-19.7%
O=C1C2C3c4ccccc4C(c4ccccc43)C2C(=O)N1c1ccncc1 (stereo not given)	-64.4*	·	·	?	·	·
CN(C)CCNC(=O)c1cccc2ccc(-c3ccc(-c4ccccc4)cc3)nc12	8.4	?	?	?	?	12.6µM*
C=CC[C@H](CC(=O)N(CCO)Cc1ccccc1)C(=O)NC[C@H](OC(=O)[C@@H](CC=C)Cc1ccc(F)cc1)c1ccccc1	19.4	·	·	?	?	11.2µM*
CC(C)=CCC/C(C)=C/CNC(=O)C[C@H]1C[C@H](C(=O)N2CCOCC2)[C@@]2(C)c3[nH]c4ccc(Cl)cc4c3CCN2C1=O	-86.0*	-0.2%	·	8.0%	?	?
CC(OC(=O)c1ccccc1NCCO)C(=O)Nc1ccc(S(=O)(=O)N2CCOCC2)cc1 (stereo not given)	-20.5	-20.7%[46.1 µM]	6.4%	8.91µM*	-6.1%	-1.4%
CCN(CC(=O)NCc1cccs1)S(=O)(=O)c1ccc(F)cc1	-31.4	22.9%	1.4%	-5.7%	-1.1%	-1.9%
Cc1ccc(N2CCN(S(=O)(=O)c3nnc(NC(=O)c4cccc(F)c4)s3)CC2)cc1	9.4	·	10.0%[46.1 µM]	·	?	?
CC(C)(C)OC(=O)N1CCC(c2c(C(=O)NCCN3CCc4ccccc4C3)cnn2-c2ccc(F)cc2F)CC1	?	·	?	·	-26.6%	-27.4%
CCOC(=O)c1cc(OC(=O)c2ccc(Cl)cc2)n(-c2ccccc2)n1	5.4	21.9%[46.1 µM]	-4.5%[46.1 µM]	·	1.4%	3.0%
O=C(NCc1nnc2n1CCN(Cc1cc3c(cc1Cl)OCO3)CC2)C1CCOC1 (stereo not given)	·	·	·	·	-14.4%	-9.0%
COc1ccc(CN2CCCC(n3cc(C(=O)N4CCCCC4)nn3)C2)cc1OC (stereo not given)	·	·	·	·	-8.2%	4.7%
CCOC(=O)C1(CCOc2ccccc2)CCN(Cc2cccc(-n3cccn3)c2)CC1	-39.1	?	?	12.6µM*	·	·

Source: PubChem BioAssay (National Center for Advancing Translational Sciences (NCATS))
